Nine compounds from PubChem BioAssay (NCATS) can be followed below.

“And” between values parts separate entries of the source, which are not always exact repeats. Equal entries are not always repeated. Unmarked numbers belong to inactive results. Records with an inconclusive call do not appear. The source made the active and inactive calls. Unless noted, calls come from the whole dose curve; as a rule, active = well fitted curve in the direction sought with a large enough effect; inconclusive = small, poorly fitted or top-dose-only effect, or another doubt; inactive = no such curve, though single readings can be large; an effect the other way counts as inactive or inconclusive.

Test [1] in a line: Stat Signaling Pathway (AID 446; active = well fitted curve in either direction with a large enough effect, not every such curve was filed as active;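 note: ME-180 cervical cancer cells given 40 pM IL-6 alongside compound; SIE-controlled beta-lactamase reporter measured as 460/530 nm FRET emission ratio; % is set by controls: 0 for no effect and ±100 for the full control effect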). To be noted: ME-180 (cervical carcinoma) SIE beta-lactamase reporter, IL-6 stimulated, 5 h. In short, it runs like this:
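FRET read-out (405 nm excitation, 460/530 nm emission) of a beta-lactamase reporter under a STAT-inducible element in ME-180 cervical carcinoma cells. Cells with compound receive 40 pM IL-6 for 5 h. Values are normalised to AC90 stimulation and AC90 JAK-inhibitor controls.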

The target in test [2] is Glucocorticoid receptor (Homo sapiens) (UniProt P04150). Description: GR-GFP Redistribution (AID 450;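 active = compounds whose dose series gives a full or clear partial fitted curve of increased nuclear translocation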; note: potency is the fitted concentration of half-maximal effect). To be noted: U2OS GR-GFP nuclear translocation, laser cytometry, 2 h.
Sequence of Glucocorticoid receptor (Homo sapiens) (P04150 whole entry, looked up, the tested form may be a part): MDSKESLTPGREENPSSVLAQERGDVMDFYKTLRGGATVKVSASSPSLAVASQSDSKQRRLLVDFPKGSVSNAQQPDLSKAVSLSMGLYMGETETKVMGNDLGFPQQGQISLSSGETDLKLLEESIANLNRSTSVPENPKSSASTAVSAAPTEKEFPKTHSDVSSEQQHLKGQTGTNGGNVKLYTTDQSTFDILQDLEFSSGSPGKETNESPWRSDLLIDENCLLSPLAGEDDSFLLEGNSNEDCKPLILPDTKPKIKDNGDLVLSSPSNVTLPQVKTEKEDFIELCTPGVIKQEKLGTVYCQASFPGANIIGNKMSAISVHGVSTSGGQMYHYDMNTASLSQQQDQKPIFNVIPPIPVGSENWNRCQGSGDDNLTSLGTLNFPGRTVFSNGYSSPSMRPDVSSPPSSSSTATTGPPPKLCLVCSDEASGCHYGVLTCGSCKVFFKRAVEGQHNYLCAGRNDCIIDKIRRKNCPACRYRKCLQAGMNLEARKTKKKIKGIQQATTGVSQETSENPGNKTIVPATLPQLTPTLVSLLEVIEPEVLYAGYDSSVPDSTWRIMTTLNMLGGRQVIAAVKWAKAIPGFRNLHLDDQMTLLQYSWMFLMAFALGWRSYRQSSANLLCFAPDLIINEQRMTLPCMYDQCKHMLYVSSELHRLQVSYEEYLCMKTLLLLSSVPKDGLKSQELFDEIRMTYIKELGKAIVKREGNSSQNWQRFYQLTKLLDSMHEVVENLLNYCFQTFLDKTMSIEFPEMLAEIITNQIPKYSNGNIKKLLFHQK
For test [3] the target is unchanged. Description: GR-EFC Redistribution (AID 451; calls by dose curve; note: potency is the fitted concentration of half-maximal effect). The conditions noted are these: CHO-K1 GR-EFC translocation, beta-gal luminescence, 2 h. In short, it runs like this: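 CHO-K1 cells expressing nuclear EA and GR-ED fragments of b-gal; compounds titrated up to 46 uM final, 2 h at 37 C. GR nuclear translocation read as complemented b-gal luminescence after 1 h RT detection.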

The target of test [4] is Mitogen-activated protein kinase 10 (Mus musculus) (UniProt Q61831). Description: JNK3 AlphaScreen Assay (AID 530; active = well fitted curve in either direction with a large enough effect, not every such curve was filed as active;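 note: kinase came from lysate of stimulated human HepG2 cells; signal reports phosphorylation of biotinylated GST-cJun 1-79 at Ser73 with 10 µM ATP; % is set by controls: 0 for no effect and ±100 for the full control effect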). The conditions noted are these: JNK3 lysate, c-Jun phosphorylation; series mostly up to 57.1 µM. Put shortly:
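Activity was read by AlphaScreen after JNK3-containing HepG2 lysate (cytokine pre-activated) phosphorylated biotinylated GST-cJun with 10 uM ATP at room temperature. Phospho-Ser73 cJun antibody with Protein-A acceptor beads provided detection.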
A general note: In Alpha technology, singlet oxygen from a donor bead excites a nearby acceptor bead.

Test [5] has as its target 3',5'-cyclic-AMP phosphodiesterase 4B (Homo sapiens) (UniProt Q07343). Description: qHTS Assay for Inhibitors of PDE-IV (AID 607; active = well fitted activation curve with a large enough effect in the main read-out, with a control signal flat, not every such curve was filed as active; note: % of control where 0% means no effect). The conditions noted are these: HEK293 ACTOne CNG channel cells, membrane potential fluorescence; series mostly up to 22.9 µM. Put shortly:
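Cell-based read-out of cAMP via a modified cyclic nucleotide-gated channel and membrane potential dye (535/590 nm) in HEK293 cells expressing PDE4 endogenously. Compounds tested up to 22.9 uM final; 100 uM RO 20-1724 reference.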
In general terms: Quantitative high-throughput screening tests each substance at several concentrations.

Test [6] is described as follows: Cell Viability - NIH 3T3 (AID 541).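 Note: cells exposed to compound for 40 hours; plate controls were DMSO alone for no effect and tamoxifen positive control for full effect; nearly all actives have a fitted effect of over 25% in size.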 To be noted: NIH 3T3 cell viability, qHTS; at 92.2 µM (top of the series). Put shortly: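 Cells seeded at 1000/well, rested 5 hr at 37 °C, then dosed and incubated 40 hr at 37 °C. CellTiter-Glo added, 20 min room temperature, luminescence read. AC50 by Hill fit.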
Test [7] is described as follows: Cell Viability - HUV-EC-C (AID 542). For activity change, negative = cytotoxicity: % is set by controls: 0 for no effect and ±100 for the full control effect.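 Note: cells exposed to compound for 40 hours; nearly all actives have a fitted effect of over 35% in size.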 Note: potency is the fitted concentration of half-maximal effect. To be noted: HUV-EC-C endothelial cell viability, qHTS; series mostly up to 92.2 µM. Put shortly:
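Cells were seeded at 1000 per well and incubated 5 hr at 37 °C before compound addition. After 40 hr at 37 °C, CellTiter-Glo reagent was added for 20 min and luminescence read. AC50 values came from Hill-equation modelling.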

The nature of test [8]: Cell Viability - SH-SY5Y (AID 544).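 Note: cells exposed to compound for 40 hours; nearly all actives have a fitted effect of over 55% in size.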 Note: potency is the fitted concentration of half-maximal effect. The conditions noted are these: SH-SY5Y neuroblastoma cell viability; viability change, negative = cytotoxic: at 92.2 µM (top of the series). In short, it runs like this:
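Cells were plated at 1500 per well and allowed 5 hr at 37 °C. Compounds were added across a concentration range and incubated 40 hr at 37 °C. CellTiter-Glo was added for 20 min at room temperature before luminescence reading.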

Test [9] in a line: Cell Viability - Renal Proximal Tubule (AID 545).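 Note: cells exposed to compound for 40 hours; nearly all actives have a fitted effect of over 40% in size.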 Note: potency is the fitted concentration of half-maximal effect. The conditions noted are these: renal proximal tubule cells viability, primary cells of rat origin; activity change, negative = cytotoxicity: at 91.7 µM (top of the series). Put shortly:
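Cytotoxicity is scored as a concentration-dependent drop in cellular ATP in primary rat renal proximal tubule cells exposed for 40 hr. AC50 derives from Hill modelling.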

Test [10] is described as follows: Cell Viability - Mesenchymal (AID 546).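 Note: cells exposed to compound for 40 hours before reading.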 Note: potency is the fitted concentration of half-maximal effect. The conditions noted are these: mesenchymal cells viability, qHTS; activity change, negative = cytotoxicity: at 91.7 µM (top of the series). Put shortly: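 Human renal mesenchymal cells (glomerulus-derived), 1000 cells/well, 5 hr 37 °C pre-incubation; compound 40 hr, 37 °C; CellTiter-Glo, 20 min RT; luminescence; AC50 via Hill equation.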

A short description of test [11]: Cellular Toxicity (caspase-3) HepG2 (AID 654).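 For caspase-3 activation: cells exposed to compound for 16 hours before reading; 0% = DMSO alone and 100% = caspase signal from 100 µM tamoxifen.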 Note: potency is the fitted concentration of half-maximal effect. To be noted: HepG2 caspase-3 activation, luminescence; series mostly up to 92.2 µM. Put shortly: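 Caspase 3/7 activation in HepG2 is measured as rising luminescence after a 16 hr treatment at 37 °C. Values are scaled between DMSO basal and 100 uM tamoxifen, and AC50 is fitted with the Hill equation.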
Test [12] can be described thus: Cellular Toxicity (caspase-3) Jurkat (AID 655).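 Note: cells exposed to compound for 16 h at 37 °C before reading.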 The conditions noted are these: Jurkat caspase-3 activation, luminescence, DMSO = 0%, tamoxifen = 100%; at 92.2 µM (top of the series). Put shortly:
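Caspase 3/7 activation is scored as increased luminescence in Jurkat cells cultured with compound for 16 hours in complete medium. AC50 values come from Hill fits of qHTS concentration-response data normalized to DMSO and 100 uM tamoxifen controls.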

Test [13] in a line: Cellular Toxicity (caspase-3) HUV-EC-C (AID 656). Note: potency is the fitted concentration of half-maximal effect. To be noted: HUV-EC-C cells, caspase-3 activation (apoptosis); series mostly up to 92.2 µM. In short, it runs like this: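 Read-out: luminescence proportional to caspase 3/7 activity, measured 20 min after adding Caspase-Glo 3/7 reagent. Cells (HUV-EC-C) had received compound for 16 hr at 37°C. Increases relative to DMSO and 100 uM tamoxifen gave concentration-response AC50 values.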

The nature of test [14]: Cellular Toxicity (caspase-3) SHSY5Y (AID 657).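 Note: cells exposed to compound for 16 hours at 37 °C.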 The conditions noted are these: SH-SY5Y caspase-3 activation, DMSO zero, 10 µM staurosporine = 100%; series mostly up to 91.7 µM. In short, it runs like this:
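Cells plated and incubated 5 h at 37 °C, dosed over a concentration range, incubated 16 h, then given Caspase-Glo 3/7 reagent for 1 h at room temperature before luminescence reading. Staurosporine (10 uM) defined full stimulation.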

Test [15] is described as follows: Cellular Toxicity (caspase-3) BJ (AID 658). The conditions noted are these: BJ fibroblasts, luminescence, normalized: DMSO 0%, staurosporine 100%; series mostly up to 91.7 µM. Put shortly: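 qHTS, BJ fibroblasts, 1000 cells/well; 5 hr preincubation, 16 hr compound, 37 °C; Caspase-Glo 3/7 reagent, 1 hr RT; luminescence. DMSO = 0%, 10 uM staurosporine = 100%. Hill-equation AC50.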

Test [16] is described as follows: Cellular Toxicity (caspase-3) MRC-5 (AID 659). Note: potency is the fitted concentration of half-maximal effect. The conditions noted are these: MRC-5 cells, luminescence; Potency: caspase-3 activation; series mostly up to 91.7 µM. In short, it runs like this: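 MRC-5 fibroblasts, 1500/well; 16 h cpd, 37 °C; Caspase-Glo 3/7, 1 h RT; lumi read. Norm: DMSO = 0%, 10 uM staurosporine = 100%. Hill-fit AC50 from qHTS conc-response.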

Test [17] in a line: Cellular Toxicity (caspase-3) SK-N-SH (AID 661). Note: potency is the fitted concentration of half-maximal effect. The conditions noted are these: SK-N-SH caspase-3 activation, qHTS; series mostly up to 91.7 µM. Put shortly: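 Cells were seeded and incubated 5 hr at 37 °C, dosed with compound over a concentration range for 16 hr, then given Caspase-Glo 3/7 reagent for 1 hr at room temperature before luminescence reading.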
The nature of test [18]: Cellular Toxicity (caspase-3) H-4-II-E (AID 663).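 Note: cells exposed to compound for 16 hr before readout.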 To be noted: H-4-II-E rat hepatoma, scaled: DMSO 0%, 100 µM tamoxifen 100%; at 92.2 µM (top of the series). Put shortly:
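H-4-II-E rat hepatoma, 1500 cells/well, 5 hr settle at 37 °C; compound 16 hr, 37 °C, complete medium; Caspase-Glo 3/7, 20 min RT; luminescence. DMSO = 0%, 100 uM tamoxifen = 100%; Hill-equation AC50.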

Test [19] is described as follows: Cell Viability - N2a (AID 540).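 For activity change, negative = cytotoxicity: plate controls were DMSO alone for no effect and tamoxifen control for full effect.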 Note: nearly all actives have a fitted effect of over 45% in size. Note: potency is the fitted concentration of half-maximal effect. To be noted: N2a mouse neuroblastoma cell viability; activity change, negative = cytotoxicity: at 92.2 µM (top of the series). In short, it runs like this: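 Cytotoxicity was scored as loss of cellular ATP in N2a cells, a mouse neuroblastoma line. Compounds are applied in a qHTS concentration series for 40 hr at 37 °C.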
Test [20] is described as follows: Cell Viability - H-4-II-E (AID 543).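 Note: potency is the fitted concentration of half-maximal effect; cells exposed to compound for 40 hours; nearly all actives have a fitted effect of over 35% in size.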 The conditions noted are these: H-4-II-E rat hepatoma viability; series mostly up to 92.2 µM. In short, it runs like this: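 Cells seeded at 1500 per well and rested 5 hr; compounds added; 40 hr incubation at 37 °C; CellTiter-Glo added, 20 min at room temperature; luminescence read. Hill-equation fits gave AC50.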

Sequence of 3',5'-cyclic-AMP phosphodiesterase 4B (Homo sapiens) (Q07343 whole entry, looked up): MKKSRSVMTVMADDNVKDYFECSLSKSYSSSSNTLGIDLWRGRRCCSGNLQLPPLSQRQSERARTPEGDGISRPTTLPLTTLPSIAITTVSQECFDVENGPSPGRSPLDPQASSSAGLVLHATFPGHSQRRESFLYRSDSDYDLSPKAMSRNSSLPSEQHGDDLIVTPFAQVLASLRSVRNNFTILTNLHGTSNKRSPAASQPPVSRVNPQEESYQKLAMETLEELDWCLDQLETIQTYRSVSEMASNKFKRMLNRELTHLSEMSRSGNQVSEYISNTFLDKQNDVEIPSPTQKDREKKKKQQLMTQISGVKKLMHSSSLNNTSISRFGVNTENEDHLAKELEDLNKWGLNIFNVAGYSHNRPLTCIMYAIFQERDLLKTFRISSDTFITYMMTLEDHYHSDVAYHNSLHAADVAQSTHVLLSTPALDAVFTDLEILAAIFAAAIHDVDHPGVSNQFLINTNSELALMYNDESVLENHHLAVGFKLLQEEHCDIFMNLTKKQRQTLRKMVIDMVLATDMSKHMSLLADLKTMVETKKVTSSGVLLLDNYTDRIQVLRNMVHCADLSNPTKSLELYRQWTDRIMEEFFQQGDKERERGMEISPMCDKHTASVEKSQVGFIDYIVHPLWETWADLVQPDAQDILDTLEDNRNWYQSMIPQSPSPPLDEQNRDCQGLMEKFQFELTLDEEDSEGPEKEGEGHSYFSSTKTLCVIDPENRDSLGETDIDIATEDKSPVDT

On to `c1cc(-c2sc(-c3ccncc3)c(-c3ccncc3)c2-c2ccncc2)ccn1`, for which the activity, negative = inhibition in [1] (at 7.69 µM (top of the series)) was 7.72%. Besides, the Potency in [2] is over 46 µM; in test [3], over 9.22 µM. In test [4], the activity change, negative = inhibition is -6.48% [at 11.4 µM]. Moreover, the compound was classed as inactive in test [5].

As to `CC(=O)O[C@]1(C(C)=O)CC[C@H]2[C@@H]3C=C(Cl)C4=CC(=O)[C@@H]5C[C@@H]5[C@]4(C)[C@H]3CC[C@@]21C`, the call in test [4], in [14] and in test [15] was inactive. In addition, the activity change, negative = cytotoxicity in [6] is -124% (active). For the same compound, the Potency result in test [7], in test [8], in [9], in test [10], in [11] and in [13] was “inactive” throughout. For the same compound, the Potency result in [16] and in test [17] was “inactive” in each case. For the same compound, the caspase-3 activation is 11.6% in [12] and 0.0575% in test [18].

As for `CCN1CCC[C@H]1CNC(=O)c1cc(S(N)(=O)=O)ccc1OC`, the activity, negative = inhibition in test [1] (at 17.2 µM (top of the series)) is 8.96%. In addition, the Potency in test [2] is > 20.6 µM and > 46 µM; in [3] it was > 20.6 µM and > 46 µM. For the same compound, the result in [4] and in test [5] was inactive.

For the compound `O=c1c(O)c(-c2ccc(O)cc2)oc2cc(O)cc(O)c12`, the Potency in [2] is > 20.6 µM and > 46 µM; in test [3], > 20.6 µM and > 46 µM. The compound was called inactive in test [4], in test [5], in test [14] and in test [15]. For the same compound, the Potency entry in test [19], in test [7], in test [9], in test [10], in [11] and in test [13] was “inactive” each time. The Potency result in test [16] and in test [17] was “inactive” throughout. For the same compound, in test [12], the caspase-3 activation is 1.17%.

Consider `C[C@@H](O)[C@H]1C(=O)N2C(C(=O)O)=C(S[C@@H]3CN[C@H](C(=O)N(C)C)C3)[C@H](C)[C@H]12`, for which the activity, negative = inhibition in [1] (at 17.2 µM (top of the series)) is -18.6%. The Potency in [2] and in test [3] was over 20.6 µM in each case. Also, the compound was called inactive in [4] and in test [5].

Consider `CC1=C(/C=C/C(C)=C/C=C/C(C)=C/C(=O)Nc2ccc(O)cc2)C(C)(C)CCC1`, for which the compound was classed as inactive in test [4]. Besides, the Potency in test [19] is 31.6 µM (active); in test [7], 31.6 µM (active); in test [20], 20 µM (active); in test [8] it was 12.6 µM (active); in test [9] it was 20 µM (active); in test [10], 31.6 µM (active). Further, the Potency in [11], in [13], in [16] and in test [17] was 31.6 µM (active) in each case. Further, the activity change, negative = cytotoxicity in test [6] was -85.6% (active). The caspase-3 activation in test [12] was -0.319% (active); in test [18], 91.2% (active).

`CC(C)OC(=O)C(C)(C)Oc1ccc(C(=O)c2ccc(Cl)cc2)cc1`: the Potency in test [2] is > 46 µM and > 20.6 µM; in test [3], > 46 µM and > 20.6 µM. Moreover, the outcome in [5] was inactive.

Regarding `O=c1cc(-c2ccccc2)oc2cc(O)cc(O)c12`, the Potency in test [2] and in test [3] was over 20.6 µM in each case. Besides, the compound was classed as inactive in test [5].

Consider `CS(=O)c1ccc(-c2nc(-c3ccc(F)cc3)c(-c3ccncc3)[nH]2)cc1` (stereo unspecified), for which the Potency in test [2] and in test [3] was over 46 µM in each case.
